Measured values as given in the supplement of paper PMC3334620.
Whole data set: some 33,000 sequences, median “E-score (-0.5 to 0.5)” near -0.035, cut for the highest 2% near 0.34. For the sample, the highest values were picked, then their nearest neighbours and some sequences at random.

target: T1, Mot3 (UniProt P54785); assay: PBM E-score (8-mer binding enrichment) (E-score (-0.5 to 0.5)); higher = stronger / more preferred TF binding; details: protein concentration: 200 nM; construct: GST-full length
T1 sequence: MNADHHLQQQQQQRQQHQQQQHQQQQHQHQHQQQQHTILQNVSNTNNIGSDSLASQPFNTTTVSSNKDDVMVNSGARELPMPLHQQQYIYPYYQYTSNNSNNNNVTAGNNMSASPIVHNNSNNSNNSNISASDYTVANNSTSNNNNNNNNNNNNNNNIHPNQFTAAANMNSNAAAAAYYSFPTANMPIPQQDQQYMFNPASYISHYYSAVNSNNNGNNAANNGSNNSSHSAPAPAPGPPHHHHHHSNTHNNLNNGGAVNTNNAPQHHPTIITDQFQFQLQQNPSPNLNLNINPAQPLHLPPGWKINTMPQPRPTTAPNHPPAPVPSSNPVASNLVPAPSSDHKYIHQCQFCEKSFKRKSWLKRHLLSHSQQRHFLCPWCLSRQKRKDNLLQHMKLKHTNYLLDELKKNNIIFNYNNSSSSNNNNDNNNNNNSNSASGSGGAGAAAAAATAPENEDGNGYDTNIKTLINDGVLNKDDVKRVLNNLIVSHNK
How it was run: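 GST-tagged yeast TFs (full-length or DNA-binding domain) were made by PURExpress in vitro transcription/translation and applied at about 100-200 nM to universal all-10-mer Agilent arrays. The arrays were made double-stranded by primer extension, on fresh or once-stripped slides. Bound protein was detected with fluorescent anti-GST, and scans were normalised with masliner. Each ungapped eight-base word, pooled with its reverse complement, received an E-score (modified Wilcoxon-Mann-Whitney statistic) from the Universal PBM Analysis Suite.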

| Sequence | PBM E-score |
| --- | --- |
| CCGTGTAG | 0.367 |
| AAGTGCCT | 0.48 |
| AAGGCGCA | 0.336 |
| GTGTACAA | 0.325 |
| AAATATAC | 0.0863 |
| CGTACACG | 0.226 |
| TGGAAGAA | 0.00562 |
| CTCGTCGA | -0.0922 |
| CCTTCAGA | -0.0591 |
| GGCTAATA | -0.151 |
| TCAGGCAA | 0.483 |
| CTAGGAAG | -0.108 |
| CACGTAAA | 0.339 |
| CCTACTTC | -0.0137 |
| ATACAGGC | 0.333 |
| CTTACGTA | 0.211 |
| CGAAGGTA | 0.366 |
| TAAAACGA | 0.0299 |
| GGTAAACA | 0.323 |
| CCAGGCGA | -0.155 |
| ACGGCACT | -0.139 |
| CCGGGGTC | -0.135 |
| TAACACGA | 0.402 |
| AAAGTGGG | -0.0287 |
| CCAGGAAG | -0.078 |

| Sequence | PBM E-score |
| --- | --- |
| ACCATGTC | 0.223 |
| GTGGTCTA | -0.279 |
| ATTTCCAG | 0.0581 |
| CACCTACA | 0.227 |
| AGGAACGG | 0.463 |
| GTCTTAAA | -0.131 |
| AGTAGGCA | 0.481 |
| ATACATGA | 0.363 |
| CATGTACA | 0.387 |
| GACGGTTA | -0.0411 |
| ATTACACC | 0.299 |
| AACTTCCT | 0.15 |
| ATGTTACC | 0.237 |
| AAAACATA | 0.314 |
| CATAGGCA | 0.476 |
| GGTAATAA | 0.163 |
| ATAGGTAC | 0.406 |
| GGACGCTA | -0.206 |
| GCGAGGCA | 0.148 |
| AGGGCATC | -0.163 |
| GCAGGTAC | 0.452 |
| CGACTTTC | 0.0333 |
| CCGGTCAG | -0.335 |
| CAAGAGGA | 0.038 |
| CTACCTTA | 0.0561 |

| Sequence | PBM E-score |
| --- | --- |
| GTCTGCAA | -0.0815 |
| AAAGGCAA | 0.486 |
| TAAAGCTA | 0.19 |
| ACATGACA | 0.343 |
| ACAGGAAA | 0.453 |
| AATACACG | 0.394 |
| TATGCGAA | -0.0122 |
| AAGGTGGC | -0.095 |
| CCGTTGAG | -0.213 |
| AAGCAAGA | 0.0175 |
| CCAGGGTA | -0.153 |
| CTAAAGGA | 0.148 |
| GGCTAACC | 0.0149 |
| ATCCTAAA | -0.0533 |
| GCTGTCGA | -0.12 |
| AAATGCAC | 0.0764 |
| ACAGTGGG | -0.0834 |
| ACTCCGGG | -0.248 |
| AGTTAGAT | 0.0673 |
| CTACACAC | 0.333 |
| AAAAGGAA | 0.36 |
| ATAGTGCA | 0.134 |
| ATGCAAGG | -0.116 |
| AAGACCTG | -0.079 |
| AATTTTAC | 0.222 |

| Sequence | PBM E-score |
| --- | --- |
| CGCGACGC | -0.148 |
| ACTTTCCT | 0.383 |
| CGTCGCAC | -0.243 |
| CTACGCTC | -0.0123 |
| ATTTTACA | 0.336 |
| ATTCCTAA | 0.105 |
| GCTACCAC | -0.216 |
| GGGGCAAC | -0.0256 |
| CACAGGTG | 0.0773 |
| GGGCAATA | -0.132 |
| GTTAGGCA | 0.454 |
| GTCCGGAA | -0.0613 |
| ATTAGGCG | -0.0797 |
| CCCATGAG | -0.314 |
| GACGCAAC | -0.0695 |
| CTCCGTTC | -0.0461 |
| CGTGTGCC | 0.23 |
| TAGGTATA | -0.0008 |
| AATTACCC | -0.0825 |
| CGGCCGGA | -0.264 |
| GAACATGC | 0.202 |
| AGGAACTG | 0.413 |
| GGGCACTA | 0.0732 |
| GGGGCACC | -0.152 |
| AATTTCCC | -0.164 |

| Sequence | PBM E-score |
| --- | --- |
| ATTCCTTG | 0.0459 |
| AGAAGAGA | -0.102 |
| ACGCTTTG | -0.111 |
| AAGGTAAA | 0.334 |
| CTCGGATC | -0.235 |
| GTATACAC | 0.323 |
| CGCGTAAA | 0.392 |
| CTGCAGGA | 0.291 |
| ACACCTTG | 0.193 |
| AAATGCCA | -0.105 |
| CATTTGGG | -0.173 |
| ACAGGCCT | 0.00325 |
| CGGCAAAG | -0.226 |
| GGCGCCCC | -0.0368 |
| CGGCACGA | 0.00099 |
| AATGCCCG | -0.316 |
| ATAGCGAT | -0.11 |
| GTATGTTA | 0.354 |
| ACACGGGC | 0.259 |
| CCCTACAC | 0.187 |
| GAGTTAAC | 0.0651 |
| ACGTTCCA | 0.0401 |
| CAAGCGTC | -0.0912 |
| AAAGGCGC | 0.371 |
| GTGTAGTA | 0.292 |

| Sequence | PBM E-score |
| --- | --- |
| CATTACAG | 0.287 |
| ACTACACA | 0.331 |
| CGTTTACC | 0.0878 |
| TATAGGGA | -0.0815 |
| CAGCACTA | -0.113 |
| ACAACTGG | -0.229 |
| ATCAGGCA | 0.481 |
| ACACGCGG | 0.252 |
| AGGTGTAA | 0.26 |
| TAGGCACA | 0.491 |
| CTAGCACC | -0.0791 |
| TAAAAGCA | -0.123 |
| AAGTTCCT | 0.341 |
| CCAGGTAC | 0.238 |
| AACAGGCT | 0.305 |
| AACCAGCT | 0.0762 |
| ATTTCCTC | -0.0476 |
| ACGATCCA | -0.0439 |
| TCCGGAGA | -0.297 |
| CCCTTGCC | 0.0298 |
| CACACGAC | 0.0741 |
| ATACCTCG | 0.121 |
| AAACCTCG | -0.21 |
| ATATGTTA | 0.284 |
| GGCCCTAC | -0.281 |

| Sequence | PBM E-score |
| --- | --- |
| GCTACACA | 0.253 |
| CGCTGTGC | -0.0145 |
| TTGTAAAA | 0.321 |
| CACGTGTA | 0.383 |
| TGTCTCAA | -0.078 |
| ACCGTGTC | 0.216 |
| AATTACAC | 0.402 |
| TACAGGTA | 0.393 |
| ACCTGTCA | -0.0178 |
| CCAGTGTA | 0.0502 |
| GGCTCGTA | 0.112 |
| AATGTTGA | 0.162 |
| AGCAGGCA | 0.483 |
| AATGTCTG | -0.0738 |
| CGGTGTAC | 0.0428 |
| ATCTACAT | 0.349 |
| CGTAAAAA | 0.258 |
| GGGCAAGA | 0.0525 |
| GTAGGCAA | 0.49 |
| ATAAGGCC | -0.142 |
| GATAGGCC | 0.0586 |
| AAGAGGCT | -0.222 |
| ATGCCTGC | 0.407 |
